Cruzain noTriton – inhibitors of Trypanosoma cruzi cruzain without detergent; P25779; purified cruzain, Z-FR-AMC fluorescence, no detergent; Potency, µM, inactives show max response, negative = inhibition, actives largely listed as inhibitors; 2.3% of 200,000 active; AID 1476;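 further: plate controls were enzyme without inhibitor for no effect and buffer without enzyme for full effect; nearly all actives have a fitted effect of over 40% in size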
Target sequence (P25779 123-467 limits assumed): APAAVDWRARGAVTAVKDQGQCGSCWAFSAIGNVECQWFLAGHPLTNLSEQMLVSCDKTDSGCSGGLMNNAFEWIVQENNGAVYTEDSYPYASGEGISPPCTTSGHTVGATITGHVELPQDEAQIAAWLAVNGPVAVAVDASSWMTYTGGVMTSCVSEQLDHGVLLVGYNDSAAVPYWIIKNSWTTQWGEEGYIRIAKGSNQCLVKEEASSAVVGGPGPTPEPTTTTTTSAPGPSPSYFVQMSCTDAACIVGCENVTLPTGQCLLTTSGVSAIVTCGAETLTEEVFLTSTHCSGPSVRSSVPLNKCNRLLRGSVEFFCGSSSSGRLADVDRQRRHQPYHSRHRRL
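Purified cruzain at 1.5 nM, pre-incubated 15 min with compound at room temperature in 100 mM sodium acetate pH 5.5, 5 mM DTT, 0.00005% Triton X-100. Reaction started with 2 uM Z-FR-AMC; AMC fluorescence increase over 60 s gives rate.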
Cruzain inh Det – inhibitors of Trypanosoma cruzi cruzain with detergent | P25779 | purified cruzain, Z-FR-AMC fluorescence, 0.01% Triton | Potency, µM, for inactives: max response, negative = inhibition, actives largely listed as inhibitors | 0.43% of 200,000 active | AID 1478;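 further: plate controls were neutral wells for no effect and buffer without enzyme for full effect; nearly all actives have a fitted effect of over 40% in size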
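Steps: dispense cruzain (1.5 nM final) in acetate buffer pH 5.5 with DTT and 0.01% Triton X-100; pin-transfer compounds; incubate 15 min RT; add Z-FR-AMC (2 uM final); read fluorescence every 30 s, using the 60 s intensity change.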
Starred values were filed as active, the others as inactive; ? = inconclusive. Most compounds without a hit are left out; they make up all but 2.4% or so of the library. The call rests on the fitted dose curve; in most records, active means well fitted curve in the direction sought with a large enough effect; inconclusive means small, poorly fitted or top-dose-only effect, or another doubt; inactive means no such curve, though single readings can be large; an effect the other way counts as inactive or inconclusive. Potency means the concentration at half of the fitted maximal effect.

SMILES	Cruzain noTriton	Cruzain inh Det
CCc1ccccc1NC(=O)c1ccc2c(SCC(=O)O)c3c(nc2c1)CCC3	-11%	1%
O=C(CCN1CCCCC1)c1ccc2c(c1)OCCO2	-26%	-14%
COc1ccc(OC)c(CNC(=O)c2ccc3c(c2)c(C)c(C)n3Cc2ccc(Cl)cc2)c1	7.9µM*	2%
Cc1ccc2nc(SCC(=O)c3ccc4c(c3)OCO4)[nH]c2c1	?	-3%
O=C(c1ccc2nc(-c3ccco3)c(-c3ccco3)nc2c1)N1CCC2(CC1)OCCO2	?	25µM*
Cc1cc(Nc2cccc(F)c2)nc(NCc2ccccc2)n1	6%	-7%
O=C(NCCCN1CCN(c2ccccc2F)CC1)c1sc2ncccc2c1-n1cccc1	22%	-4%
CC(C)c1ccc(NC(=O)CN2C(=O)COc3ccc(S(=O)(=O)Nc4ccccc4)cc32)cc1	20µM*	-8%
CN(C(=O)Cc1ccc(Cl)c(Cl)c1)[C@H](CN1CCCC1)c1ccccc1	12%	-3%
O=C(COC(=O)C1CC(=O)N(c2nc(-c3ccccc3)cs2)C1)c1ccccc1 (stereo not drawn)	25µM*	-5%
O=C(SCc1cccc2ccccc12)c1ccc(Cl)cc1	-10%	0%
CCOC(=O)CSCC(=O)N1N=C(c2cccs2)CC1c1ccc(F)cc1 (stereo not drawn)	7%	-9%
CCN(CC)C(=O)CSc1nc2ccccc2c(=O)n1-c1cccc(OC)c1	-1%	-2%
C/C=C(\C)CN1CCN(c2ccc(C)cc2)CC1	10%	3%
COC(=O)CN(C#N)c1nc(SC)nc(N(C)C)n1	13µM*	16µM*
O=C(Cn1c2ccccc2c(=O)c2ccccc21)N/N=C/c1cc([N+](=O)[O-])ccc1N1CCCCC1	10µM*	0%
CCOC(=O)c1ccc(NC(=O)C(=O)NCc2ccco2)cc1	-4%	0%
CC(=O)c1cccc(NC(=O)C(OC(=O)c2cccs2)c2ccccc2)c1 (stereo not drawn)	32µM*	-6%
COc1ccc(C2=C(C)C(=O)N(Cc3ccc(C(=O)Nc4ccc(C)c(C)c4)cc3)S2(=O)=O)cc1	7.9µM*	-3%
COc1ccc(C(=O)N2N=C(c3cccc(OC)c3)CC2(O)C(F)(F)F)cc1 (stereo not drawn)	9%	-6%
CC(C)[C@H](NC(=O)OCc1ccccc1)C(=O)NCc1ccccc1	-10%	-3%
CCCn1c(-c2ccc(F)cc2)nc2c(NCCCN(C)C)nc(C)nc21	6%	4%
COc1cc(O)ccc1C(C)=O	-7%	3%
O=[N+]([O-])c1ccc(N/N=C/c2c[nH]c3ccccc23)c(S(=O)(=O)Nc2ccc(Cl)cc2)c1	?	0%
Cc1ccc(CCNC(=O)c2ccc3c(=O)n(-c4ccc(C)cc4)c(=O)[nH]c3c2)cc1	3%	1%
SMILES	Cruzain noTriton	Cruzain inh Det
CCC(CC)C(=O)Nc1cccc(-c2nc3cccnc3s2)c1	-14%	-5%
C=C[C@@H]1CN2CC[C@H]1CC2[C@H](O)c1ccnc2ccccc12 (stereo partly drawn)	-3%	4%
Nc1nc(/C(=C/CC(=O)O)C(=O)NC2C(=O)N3C(C(=O)O)=CCSC23)cs1 (stereo not drawn)	-7%	1%
Cc1ccc(S(=O)(=O)CC#CCOC(=O)c2ccc([N+](=O)[O-])cc2)cc1	13µM*	14µM*
CCCC(=O)Nc1sc(C)c(-c2ccc(C(C)CC)cc2)c1C#N (stereo not drawn)	7.9µM*	9%
Clc1ccc(CCNc2nc3ccccc3n3nnnc23)cc1	25µM*	4%
Nc1nc2c([nH]c(=O)n2C2OC(CO)C(O)C2O)c(=O)[nH]1 (stereo not drawn)	-10%	3%
C=CCN=C1NN=C(c2cc(C)n(CC=C)c2C)CS1	25µM*	-8%
O=C(Nc1nc(=O)c2ccccc2s1)c1ccc(F)cc1	?	1%
CCOC(=O)c1c(-c2ccc(C)o2)csc1NC(=S)NC(=O)c1ccccc1Br	32µM*	-3%
CCc1nnc(NS(=O)(=O)c2ccc(N/C=C\C(=O)c3ccc(C)cc3)cc2)s1	?	-7%
O=c1oc2cc(OCc3ccc([N+](=O)[O-])cc3)ccc2c2c1CCCC2	13µM*	1%
COc1ccc(CNC(=O)CSc2ncc(S(=O)(=O)c3ccc(Br)cc3)c(=O)[nH]2)cc1	?	-9%
COC(=O)c1ccc(C23CC4(C2)[C@H](CN(Cc2ccc(-c5ccccc5)cc2)[C@@H]4c2ccccc2)C3c2ccc(C(F)(F)F)cc2)cc1 (stereo partly drawn)	?	1%
Cc1sc(NC(=O)/C=C/c2ccc(C(C)C)cc2)c(C#N)c1C	25µM*	1%
O=C(CNc1cccc2ccccc12)N/N=C/C(Br)=C/c1ccccc1	-26%	-7%
COc1ccc(C(O)C2=CCCC2=O)cc1 (stereo not drawn)	-15%	0%
CCCCC(=O)Nc1ccc(NC(=O)c2ccc([N+](=O)[O-])cc2)cc1OC	-3%	-1%
COc1cccc(C(=O)Nc2nc3ccc(S(=O)(=O)N4CCCC4)cc3s2)c1	-6%	-9%
Cc1cc(C)n2nc(CC(=O)NCc3ccccc3Cl)nc2n1	8%	16µM*
C/C(=N/NC(=O)c1cc(-c2cccc([N+](=O)[O-])c2)n[nH]1)c1ccc(Cl)cc1	6.3µM*	0%
COc1ccc(Nc2cc(C(=O)NCc3ccco3)c3ccccc3n2)cc1	13µM*	-7%
COc1ccc(-c2noc(-c3ccc(NCCc4ccccc4)c([N+](=O)[O-])c3)n2)cc1	-9%	-2%
O=C(Nc1ccc(Cl)c(C(F)(F)F)c1)C(Cc1ccccc1)NS(=O)(=O)c1ccc(Br)s1 (stereo not drawn)	4µM*	0%
CCN(CCCNC(=O)C1CCCN(S(=O)(=O)c2cnc[nH]2)C1)c1ccccc1 (stereo not drawn)	-8%	2%
SMILES	Cruzain noTriton	Cruzain inh Det
N#Cc1cc(-c2ccccc2)nnc1Sc1ccccc1	25µM*	0%
Oc1c(Cl)cc(CN(Cc2cc(Cl)c(O)c(Cl)c2)C2CCCCC2)cc1Cl	1%	2%
Cc1ccc(NC(=O)c2oc3ccc(S(=O)(=O)N4CCCCC4)cc3c2C)cc1C	6%	2%
COC(=O)C(C)NC(=O)C(C)NC(=O)OCc1ccccc1 (stereo not drawn)	-3%	0%
Cc1c2cnn(-c3ccccc3)c(=O)c2c(C)n1CCCC(=O)Nc1ccc(F)cc1F	4%	-5%
COc1cc2c(cc1NC(=O)c1ccc3c(c1)OCO3)oc1ccccc12	?	-9%
CCN1CCN(c2oc(/C=C/c3cc(OC)c(OC)c(OC)c3)nc2C#N)CC1	-4%	-1%
CCn1c2ccccc2c2cc(/C=N/n3cnnc3)ccc21	-7%	-11%
CC(NC(=O)Cc1ccccc1)c1nc2ccccc2[nH]1 (stereo not drawn)	-22%	1%
O=C(Cn1c(=O)n(-c2ccccc2)c(=O)c2ccc(C(=O)NCc3ccc4c(c3)OCO4)cc21)Nc1ccc(Br)cc1F	?	-4%
CN(C)CCNc1oc(/C=C/c2ccccc2)nc1C#N	25µM*	-29%
